# Reference: PubChem BioAssay AID720540 (National Center for Advancing Translational Sciences (NCATS), 2013)
# Among all 1,300 compounds or so, about 460 (35%) were called active. About 39% were inconclusive and are not listed. Calls come from the whole dose curve; as a rule, active = well fitted inhibition curve with a large enough effect; inconclusive = small, poorly fitted or top-dose-only effect; inactive = flat fitted curve, though single readings scatter. The list shows a part of the results. The source holds several records for some structures; these can differ, active in one and inactive in another.
# Target: Protein phosphatase EYA2 (Homo sapiens) (UniProt O00167)
# Sequence (O00167 whole entry, looked up): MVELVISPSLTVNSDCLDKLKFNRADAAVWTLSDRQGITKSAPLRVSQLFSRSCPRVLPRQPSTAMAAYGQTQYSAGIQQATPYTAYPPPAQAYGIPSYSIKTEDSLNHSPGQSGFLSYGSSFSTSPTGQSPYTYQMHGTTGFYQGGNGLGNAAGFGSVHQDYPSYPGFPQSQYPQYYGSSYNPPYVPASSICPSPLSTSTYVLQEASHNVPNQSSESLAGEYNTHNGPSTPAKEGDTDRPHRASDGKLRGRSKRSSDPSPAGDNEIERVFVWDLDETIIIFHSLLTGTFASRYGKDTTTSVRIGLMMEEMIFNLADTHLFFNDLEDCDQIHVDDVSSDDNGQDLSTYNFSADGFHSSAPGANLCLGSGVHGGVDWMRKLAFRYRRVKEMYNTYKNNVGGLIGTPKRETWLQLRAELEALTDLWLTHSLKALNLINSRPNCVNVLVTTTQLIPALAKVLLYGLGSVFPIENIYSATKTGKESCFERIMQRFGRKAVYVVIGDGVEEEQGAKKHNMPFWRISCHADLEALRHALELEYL
# Assay: qHTS for Inhibitors of the Phosphatase Activity of Eya2: Confirmatory Assay for Cherry-picked Compounds; note: nearly all actives have a fitted effect of over 65% in size;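 for activity change, negative = inhibition: 0% = DMSO wells and -100% = EGTA control giving full inhibition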
# Settings: purified EYA2 phosphatase activity, qHTS confirmation; series mostly up to 46.1 µM; activity change, negative = inhibition: at the top concentration
# Excerpt: The Eya protein family is an essential co-activator of the Six1 transcription factor. Six1 is a developmental gene that is abnormally re-expressed in a large percentage of breast cancers. This over-expression plays a causal role in the initiation and metastatic development of breast cancers. The Eya family of protein is also found to contain a unique HAD phosphatase domain with protein tyrosine phosphatase activity which can potentially play a role in Six1-mediated breast tumorigenesis. Recently, Eya2 is found to dephosphorylate the histone variant H2AX and direct cells towards DNA repair instead of apoptosis in the event of DNA damage.
# A 1536 well format, fluorescence based qHTS assay was developed and used to target the phosphatase activity of Eya2 (AID 488837). Inhibitors found against Eya2 could serve as potential therapeutic tools to inhibit Six1-mediated breast tumorigenesis and to increase the efficiency of radiation and certain chemo therapy. This assay assessed the activity of the primary screen cherry-picked compounds against Eya2. Inhibition is the desired outcome for this assay.
# NIH Chemical Genomics Center [NCGC]
# NIH Molecular Libraries Probe Centers Network [MLPCN]
# Assay Submitter (PI): Rui Zhao, University of Colorado Denver
# Eya2 enzyme and 3-O-methyl-fluorescein phosphate (OMFP) substrate working solutions were reconstituted in the buffer reagent consist of 50 mM HEPES pH 7.5, 50 mM NaCl, […], 0.05% BSA and 1 mM DTT. One and a half microliter of 0.2 uM Eya2 working solution was dispensed in a 1536 well Greiner plate (black, medium bind). Twenty-three nanoliter of test compounds and control compound EGTA was transferred to the assay plate using the Kalypsys robotic system equipped with a 1536 pin head. The plate was incubated at room temperature for 10 minutes. One and a half microliter of the 50 uM the OMFP substrate was then dispensed to the assay plate and incubated at room temperature for additional 10 min. The fluorescence signal was read using the PerkinElmer ViewLux plate reader using a 485 nm excitation and 525 nm emission filters. The data was normalized to the positive control for maximum inhibition and DMSO treated wells as negative control.
SMILES,Potency,"activity change, negative = inhibition"
COc1ccccc1N1CCN(CCc2c[nH]c3cc4c(cc23)OCO4)CC1,19 µM (active),
O=C(O)CCCOc1ccc(Cl)cc1Cl,,-4.59% (inactive)
CC(N)[C@H](O)c1ccc(O)c(O)c1 (stereo not given in full),,-20.7% (inactive)
CCOC(=O)c1cc2c(cn1)[C@@H](CCO)NC2,,-11.5% (inactive)
C[C@H]1CCC[C@H](O)CCCCCc2cc(O)cc(O)c2C(=O)O1,,-21.4% (inactive)
O=C1NC(=O)N(c2ccc(Cl)cc2)C(=O)/C1=C\c1ccc(Sc2nc3ccccc3[nH]2)o1,13.5 µM (active),
CNc1ccc2nc3ccccc3[n+](C)c2c1,16.9 µM (active),
O=[N+]([O-])c1cc(C(F)(F)F)c(Cl)c([N+](=O)[O-])c1Nc1ncc(C(F)(F)F)cc1Cl,21.3 µM (active),
O=C1NC(=S)N(c2ccccc2)C(=O)/C1=C/c1ccco1,6.75 µM (active),
Cc1c(N=Nc2c(O)[nH]c(=O)[nH]c2=O)c(=O)n(-c2ccccc2)n1C,2.13 µM (active),
Cc1ccc(N2C(=O)NC(=O)/C(=C/c3ccc(OC(=O)c4cccs4)cc3)C2=O)cc1,12 µM (active),
C=C1C(=O)O[C@@H]2C[C@@H](C)[C@@H]3C=CC(=O)[C@@]3(C)[C@@H](OC(=O)CC(=O)O[C@H]3[C@@H]4C(=C)C(=O)O[C@@H]4C[C@@H](C)[C@@H]4C=CC(=O)[C@]43C)[C@H]12,10.7 µM (active),
N[C@@H](Cc1cc(I)c(O)c(I)c1)C(=O)O,9.53 µM (active),
COC1C(O)C(C)OC(OC2C(Oc3cccc4c(O)c5c(=O)oc6ccc(C)c7c(=O)oc(c34)c5c67)OC(C)C(O)C2O)C1O (stereo not given),,-10.3% (inactive)
NC(Cc1cc(O)c(O)cc1O)C(=O)O (stereo not given),2.39 µM (active),
COc1ccc(-c2cc(=NCCC(=O)O)c3cc(C)ccc3o2)cc1,16.9 µM (active),
COC(=O)C1=C(c2cccc(OCc3ccccc3)c2)C[C@@H]2CC[C@H]1N2C(=O)NCCCc1ccccc1,,-16.1% (inactive)
CN(C)c1ccc(C=C2C=CC=C2)cc1,19 µM (active) and inactive,
CCOC(=O)CCCc1cc[c]([Sb](=[O])([OH])[OH])cc1,2.13 µM (active),
O=C(O)c1cc[c]([Sb](=[O])([OH])[OH])cc1[N+](=O)[O-],2.69 µM (active),
CN(C)c1ccc(N=Nc2ccccc2)cc1,5.36 µM (active),
O=C(Cc1ccccc1)c1ccccn1,10.7 µM (active),
COC(=O)C1=C(c2ccc(F)cc2OCc2ccccc2)C[C@@H]2CC[C@H]1N2C(=O)NCc1ccc(N(C)C)cc1,8.49 µM (active),
Cc1nc2ccccc2c(=O)n1-c1ccc(Cl)cc1[N+](=O)[O-],,-9.84% (inactive)
CN(C)S(=O)(=O)c1ccc(C(=O)NNc2nc(-c3ccccc3)c3cc(Br)ccc3n2)cc1,8.49 µM (active),
